This passage reports Potency results from PubChem BioAssay AID1347071 (National Center for Advancing Translational Sciences (NCATS), 2019).

Molecules are shown by their SMILES. In all, about 410,000 compounds went through this assay and about 260 (0.063%) were called active. A call without a number means that no potency is given here. About 2% were inconclusive and are not listed. This is one part of a sample in which actives are shown more often than they occur. Calls follow the shape of the dose curve; as a rule, active = well fitted activation curve with a large enough effect; inconclusive = small, poorly fitted or top-dose-only effect; inactive = no such curve, though single readings can be large or run the other way.
Potency is read from the fitted curve at half-maximal effect.

This experiment can be described thus: qHTS for compounds that reverse cellular toxicity of Amyloid beta (A-beta) peptide in yeast: Primary Screen. Also: nearly all actives have a fitted effect of over 55% in size. The note with it: yeast expressing A-beta42, growth rescue, OD600, 48 h; series mostly up to 46.1 µM. The text has this: The A-beta peptide is produced by the processing of the amyloid precursor protein (APP) by two proteases, beta and gamma secretases. […] A-beta42 is regarded as the most amyloidogenic form due to its hydrophobicity; however, precisely how A-beta42 induces neurotoxicity is unclear. To understand further this biology and its potential therapeutic implications for human neurodegenerative disease, a quantitative high-throughput screen for compounds that reverse the cellular toxicity of the A-beta peptide was developed. A yeast based screen was used because it recapitulates the salient feature of protein mis-folding disorder accurately. This cell-based phenotypic screen provides a significant, unbiased advantage by letting the compounds and models inform us which proteins or pathways are most relevant. The ideal chemical candidates would therefore have activity in both our primary yeast and secondary neuronal toxicity assays, as well as in mouse models. They will be valuable tools for dissecting diverse protein homeostasis pathologies and could potentially become the focus for future pre-clinical development. For this luminescence assay, inhibition of A-beta rescues the toxic effect in the yeast cell, resulting in increase of signals and the desired phenotype of "Activator". This screen is run against the Molecular Libraries Small Molecule Repository (MLSMR) and the NCGC Sytravon Library Collection.
NIH Chemical Genomics Center [NCGC]
NIH Molecular Libraries Probe Centers Network [MLPCN]
Assay Submitter (PI): Susan Lindquist, Whitehead Institute, Massachusetts Institute of Technology
[1] Vassar R,et al (1999). Beta-secretase cleavage of Alzheimer's amyloid precursor protein by the transmembrane aspartic protease BACE. Science. 286: 735-741.
[2] Yan R, et al (1999). Membrane-anchored aspartyl protease with Alzheimer's disease beta-secretase activity. Nature. 402: 533-536.
Two and a half microliter / well of yeast growth medium were dispensed in a 1536 assay plate. Compounds were pinned using the Kalypsys robotic system followed by addition of 2.5 uL / well yeast solution. The assay plates were incubated at 30 C. After 48 hr, the absorbance signal at 600 nm was obtained using the PerkinElmer ViewLux plate reader to assess yeast growth. The data was normalized to the positive control of an equimolar mixture of ferric chloride (FeCl3) and clioquinol and to the negative control DMSO.
For orientation: In qHTS, concentration-response curves come from the screen itself.
`COc1ccc(CCN2C(=O)c3oc4cc(C)cc(C)c4c(=O)c3C2c2ccccc2F)cc1OC` (stereo not drawn): the Potency entry was “inactive”.
For the compound `CCCn1c(=S)[nH]c2ccc(C(F)(F)F)cc21`, the Potency entry is “inactive”.
`COc1cccc(CNC(=O)Cn2ncn3c(cc4ccccc43)c2=O)c1`: the Potency result is “inactive”.
As to `Cc1ccc(CN(Cc2cccnc2)C(=S)Nc2cccc(Cl)c2C)cc1`, the Potency was 11.2 µM (active).
With `CCc1ccc(NC(=O)c2nn(-c3ccc(C)cc3)c(=O)n(C)c2=O)cc1`, the Potency result is “inactive”.
In the case of `CCOc1ccc(CNC(=O)C2CCN(c3nnc(-n4cccc4CNc4ccc(C)cc4)s3)CC2)cc1OC`, the Potency result is “inactive”.
`Cn1c(=O)c2c(-c3ccccc3Br)n(Cc3ccccc3)cc2n(C)c1=O`: the Potency entry is “inactive”.
As for `CCOc1ccc(NC(=O)CCC(=O)N2CC(C)Oc3ccc(C)cc32)cc1` (stereo not drawn), the Potency entry is “inactive”.
With `CCN1C(=O)c2ccccc2S(=O)c2ccc(C(=O)NCc3ccc(F)cc3)cc21` (stereo not drawn), the Potency entry is “inactive”.
On to `Cc1nn(C(C)C(=O)Nc2ccc(C(C)C)cc2)c(=O)c2c1sc1ccccc12` (stereo not drawn), for which the Potency entry was “inactive”.
For the compound `CCOc1ccc(-c2cc3nc(C4CCN(C(=O)OC(C)(C)C)CC4)c(C(=O)Nc4cccc(CC)c4)cn3n2)cc1`, the Potency entry was “inactive”.
The same measure for `CCn1c(CN2CCC(C)CC2)nc2cc(NC(=O)c3ccccc3[N+](=O)[O-])ccc21`: “inactive”.
In the case of `Cc1c(Cl)cccc1NC(=S)N(Cc1ccccc1)Cc1cccnc1`, the Potency result is “inactive”.
In the case of `COc1cccc(-c2cc(C(=O)Nc3ccc(C)cc3)[nH]n2)c1`, the Potency entry is “inactive”.
Regarding `O=C(Nc1cc(Cl)cc(Cl)c1)c1ccc2c(c1)N(Cc1cccc(Cl)c1)C(=O)c1ccccc1S2=O` (stereo not drawn), the Potency result was “inactive”.
For the compound `CCN1C(=O)[C@H]2[C@@H](c3ccc(C(F)(F)F)cc3)N[C@]3(CCCN(Cc4ccc(Br)cc4)C3=O)[C@H]2C1=O`, the Potency entry is “inactive”.
For the compound `COc1ccccc1OCCC(=O)OCC(=O)NC(=O)NC(C)(C)C`, the Potency entry is “inactive”.
Turning to `COc1cc(C(=O)Nc2ccc(OCc3cc(=O)n4cc(C)sc4n3)cc2)cc(OC)c1OC`, the Potency entry was “inactive”.
On to `Cc1ccc([C@H]2N[C@]3(CCCN(Cc4ccccc4)C3=O)[C@H]3C(=O)N(Cc4ccccc4)C(=O)[C@@H]23)cc1`, for which the Potency result is “inactive”.
Regarding `CCc1ccc(NC(=O)CN2C(=O)C(c3ccccc3)=NC23CCCCCC3)cc1`, the Potency entry was “inactive”.
With `Cc1cccc(C)c1NC(=S)N(Cc1cccnc1)Cc1ccccc1Cl`, the Potency entry is “inactive”.
For `COc1ccc(C(=O)NC(=S)NC2CCCCC2)cc1`, the Potency was 12.6 µM (active).
On to `Cc1cccc(N(C)C(=O)CS(=O)(=O)c2cccc3nsnc23)c1`, for which the Potency result is “inactive”.
For the compound `COc1ccc(-c2nn(CC(=O)NC3CCCC3)c3c2cnc2ccc(F)cc23)cc1`, the Potency result is “inactive”.
Take `CC1=C(c2ccc(C)cc2)S(=O)(=O)NC1=NCCCN1CCN(c2cc(C)ccc2C)CC1`: the Potency entry was “inactive”.
In the case of `CCOC(=O)c1c(NC(=O)/C(C#N)=C/c2ccccc2)sc2c1CCC2`, the Potency entry was “inactive”.
As for `CCOC(=O)c1cc2c(=O)n3ccccc3nc2n(CCCOC)c1=NC(=O)C(C)Oc1ccccc1` (stereo not drawn), the Potency result was “inactive”.
On to `O=C1[C@H]2[C@@H](c3ccc(C(F)(F)F)cc3)N[C@]3(CCCN(Cc4ccc(Cl)cc4)C3=O)[C@H]2C(=O)N1Cc1ccccc1`, for which the Potency was 8.91 µM (active).
Turning to `CNS(=O)(=O)c1ccc2c(c1)[nH]c(=S)n2C`, the Potency result was “inactive”.
For `CCOC(=O)N1CCc2c(sc3c2c(=O)n(Cc2ccccc2)c(=O)n3CC(=O)Nc2cccc(C)c2)C1`, the Potency result was “inactive”.
The same measure for `COc1ccccc1CN1CCC(CNC(=O)c2cnn(-c3ccccc3Cl)c2C2CCN(C(=O)OC(C)(C)C)CC2)CC1`: “inactive”; for `COc1ccccc1OCC(=O)Nc1nnc2n1CCS2`: “inactive”.
With `COc1ccc(S(=O)(=O)N2CCN(C(=O)NC3CCCCC3)CC2)cc1`, the Potency result is “inactive”.
On to `COCCNc1ncnc2c1c(-c1ccccc1)cn2-c1ccc(C)c(Cl)c1`, for which the Potency entry was “inactive”.
As to `Cc1ccc(Cl)cc1NC(=O)COC(=O)CC(C)(C)C`, the Potency entry was “inactive”.
Turning to `O=C(CSc1ccc([N+](=O)[O-])cn1)Nc1ccc(N2CCOCC2)c(Cl)c1`, the Potency was 22.4 µM (active).
For `CC(C)CC(=O)N/C(N)=N/c1nc2ccccc2s1`, the Potency is 11.2 µM (active).
As to `CCn1cc(C(=O)N2CCN(c3cc(C)ccc3C)CC2)c(=O)c2cc(S(=O)(=O)N(C)C3CCCCC3)ccc21`, the Potency entry was “inactive”.
Regarding `COc1cc(OC)c(NC(=O)c2nc(-c3ccncc3)no2)cc1Cl`, the Potency result was “inactive”.
`Cc1ccc(N2CCN(C(=O)CCc3c(C)nc4c(c3C)c(=O)n(C)c(=O)n4C)CC2)c(C)c1`: the Potency entry is “inactive”.
In the case of `CCc1cccc(NC(=O)Cn2nc(CC)n3c(cc4cc(C)ccc43)c2=O)c1`, the Potency entry is “inactive”.
Consider `COc1ccc(CN2CCc3nc(Nc4ccccc4)ncc3C2)c(OC)c1OC`, for which the Potency entry was “inactive”.
As for `COc1ccc(N2CCN(C(=O)CSCc3nc(-c4ccccc4Cl)oc3C)CC2)cc1`, the Potency entry was “inactive”.
For `CCn1c(CNC(=O)C23CC4CC(CC(C4)C2)C3)nnc1SCC(=O)Nc1ccc(OC)cc1`, the Potency result is “inactive”.
With `Cc1cccc(Cn2c(CN3CCC(C(=O)NCc4ccccc4Cl)CC3)cc3ccccc32)c1`, the Potency result was “inactive”.
As for `O=c1cc(COc2cccc(C(F)(F)F)c2)nc2sc3c(n12)CCCC3`, the Potency entry was “inactive”.
For `CCCNC(=S)N1CCC(NC(=O)c2ccc(OC)cc2)CC1`, the Potency result is “inactive”.
In the case of `COc1ccc(CCNC(=O)Cn2c(=O)n(-c3ccccc3)c(=O)c3c(C)c(C)sc32)cc1OC`, the Potency result is “inactive”.
